Measured values from PubChem BioAssay AID1159580 (chemical genetic matrix, 2015).
The whole screen tested about 5,500 compounds, of which about 2,000 (36%) were called active. About 18% were inconclusive and are not listed. Rule as the data show it: active = normalized growth mostly below about 0.91 (no sharp cut-off); inconclusive = no clear call, values can overlap the other calls; inactive = mostly above about 0.92. The list shows a part of the results.

Test: chemical genetic growth profiling, strain panel (AID 1159580);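 also: tested at 20 µM; growth read once vehicle control cultures reached saturation at 30 °C; 1 = growth at the plate median or of vehicle wells; lower values mean less growth of the strain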
Conditions: growth OD

Measured: normalized growth

C[C@@H]1[C@H]2[C@H](O[C@@H]3O[C@H](CO)[C@@H](O)[C@H](O)[C@H]3O)OC=C(C(=O)O)[C@H]2C[C@@H]1O
inactive: S. cerevisiae deletion strains, locus YAL013W, strain DEP1, hits give low values 1.01 | S. cerevisiae deletion strains, locus YBR021W, strain FUR4, hits give low values 1.05 | S. cerevisiae deletion strains, locus YBR229C, strain ROT2, hits give low values 0.964 | S. cerevisiae deletion strains, locus YCL029C, strain bik1, hits give low values 0.963 | S. cerevisiae deletion strains, locus YDL035C, strain GPR1, hits give low values 1.02 | S. cerevisiae deletion strains, locus YDL074C, strain BRE1, hits give low values 1.08 | S. cerevisiae deletion strains, locus YDL101C, strain DUN1, hits give low values 0.98 | S. cerevisiae deletion strains, locus YDL134C, strain PPH21, hits give low values 0.999 | S. cerevisiae deletion strains, locus YDL185W, strain tfp1, hits give low values 0.962 | S. cerevisiae deletion strains, locus YDL192W, strain arf1, hits give low values 1.03 | S. cerevisiae deletion strains, locus YDR101C, strain arx1, hits give low values 1.01 | S. cerevisiae deletion strains, locus YDR162C, strain NBP2, hits give low values 0.963 | S. cerevisiae deletion strains, locus YDR318W, strain mcm21, hits give low values 0.986 | S. cerevisiae deletion strains, locus YDR388W, hits give low values 0.996 | S. cerevisiae deletion strains, locus YDR502C, strain sam2, hits give low values 1 | S. cerevisiae deletion strains, locus YEL061C, strain CIN8, hits give low values 0.999 | S. cerevisiae deletion strains, locus YER110C, hits give low values 0.974 | S. cerevisiae deletion strains, locus YER155C, strain BEM2, hits give low values 1.02 | S. cerevisiae deletion strains, locus YER167W, strain BCK2, hits give low values 1 | S. cerevisiae deletion strains, locus YGL078C, strain dbp3, hits give low values 0.986 | S. cerevisiae deletion strains, locus YGL086W, strain mad1, hits give low values 1.01 | S. cerevisiae deletion strains, locus YGL248W, strain PDE1, hits give low values 0.987 | S. cerevisiae deletion strains, locus YGR078C, strain PAC10, hits give low values 0.984 | S. cerevisiae deletion strains, locus YGR135W, strain pre9, hits give low values 0.98 | S. cerevisiae deletion strains, locus YGR252W, strain gcn5, hits give low values 0.995 | S. cerevisiae deletion strains, locus YHR030C, strain SLT2, hits give low values 1.01 | S. cerevisiae deletion strains, locus YHR079C, strain IRE1 (second series), hits give low values 0.985 | S. cerevisiae deletion strains, locus YHR094C, strain hxt1, hits give low values 0.991 | S. cerevisiae deletion strains, locus YHR129C, strain ARP1, hits give low values 1 | S. cerevisiae deletion strains, locus YHR200W, strain rpn10, hits give low values 0.99 | S. cerevisiae deletion strains, locus YIL066C, strain RNR3, hits give low values 1 | S. cerevisiae deletion strains, locus YIL073C, strain SPO22, hits give low values 1.01 | S. cerevisiae deletion strains, locus YIL125W, strain kgd1, hits give low values 0.978 | S. cerevisiae deletion strains, locus YIR030C, strain dcg1, hits give low values 0.995 | S. cerevisiae deletion strains, locus YJL095W, strain BCK1, hits give low values 0.996 | S. cerevisiae deletion strains, locus YJL134W, strain LCB3, hits give low values 0.988 | S. cerevisiae deletion strains, locus YJL168C, strain set2, hits give low values 1.01 | S. cerevisiae deletion strains, locus YJL187C, strain SWE1 (second series), hits give low values 0.987 | S. cerevisiae deletion strains, locus YJR043C, strain POL32, hits give low values 1.01 | S. cerevisiae deletion strains, locus YKL009W, strain mrt4, hits give low values 1.03 | S. cerevisiae deletion strains, locus YKL068W, hits give low values 0.977 | S. cerevisiae deletion strains, locus YKL085W, strain MDH1 (second series), hits give low values 0.987 | S. cerevisiae deletion strains, locus YKL085W, strain MDH1, hits give low values 0.987 | S. cerevisiae deletion strains, locus YKR001C, strain vps1, hits give low values 0.983 | S. cerevisiae deletion strains, locus YLR039C, strain RIC1, hits give low values 1.03 | S. cerevisiae deletion strains, locus YLR058C, strain SHM2, hits give low values 0.977 | S. cerevisiae deletion strains, locus YLR102C, strain apc9, hits give low values 0.987 | S. cerevisiae deletion strains, locus YLR262C, strain YPT6, hits give low values 0.908 | S. cerevisiae deletion strains, locus YLR268W, strain sec22, hits give low values 1.02 | S. cerevisiae deletion strains, locus YLR330W, strain CHS5, hits give low values 1.01 | S. cerevisiae deletion strains, locus YLR342W, strain FKS1 (second series), hits give low values 1.11 | S. cerevisiae deletion strains, locus YLR371W, strain rom2, hits give low values 0.978 | S. cerevisiae deletion strains, locus YLR418C, strain cdc73, hits give low values 0.984 | S. cerevisiae deletion strains, locus YML016C, strain PPZ1, hits give low values 0.998 | S. cerevisiae deletion strains, locus YML032C, strain rad52, hits give low values 0.995 | S. cerevisiae deletion strains, locus YML124C, strain tub3, hits give low values 0.992 | S. cerevisiae deletion strains, locus YMR078C, strain ctf18, hits give low values 0.976 | S. cerevisiae deletion strains, locus YMR223W, strain ubp8, hits give low values 1.02 | S. cerevisiae deletion strains, locus YMR307W, strain GAS1, hits give low values 1.16 | S. cerevisiae deletion strains, locus YNL067W, strain RPL9B, hits give low values 0.992 | S. cerevisiae deletion strains, locus YNL128W, strain TEP1, hits give low values 1 | S. cerevisiae deletion strains, locus YNL233W, strain BNI4, hits give low values 1.01 | S. cerevisiae deletion strains, locus YNL250W, strain rad50, hits give low values 0.992 | S. cerevisiae deletion strains, locus YNL271C, strain bni1, hits give low values 0.994 | S. cerevisiae deletion strains, locus YNL298W, strain CLA4, hits give low values 0.991 | S. cerevisiae deletion strains, locus YNL307C, strain MCK1, hits give low values 0.986 | S. cerevisiae deletion strains, locus YNR052C, strain pop2, hits give low values 0.96 | S. cerevisiae deletion strains, locus YOL012C, strain htz1 0.853 | S. cerevisiae deletion strains, locus YOL147C, strain pex11, hits give low values 0.991 | S. cerevisiae deletion strains, locus YOR061W, strain CKA2, hits give low values 0.962 | S. cerevisiae deletion strains, locus YOR069W, strain VPS5, hits give low values 0.999 | S. cerevisiae deletion strains, locus YOR136W, strain idh2, hits give low values 0.989 | S. cerevisiae deletion strains, locus YOR144C, strain elg1, hits give low values 0.981 | S. cerevisiae deletion strains, locus YOR184W, strain ser1, hits give low values 1.02 | S. cerevisiae deletion strains, locus YOR316C, strain cot1, hits give low values 0.981 | S. cerevisiae deletion strains, locus YPR119W, strain clb2, hits give low values 0.999 | S. cerevisiae deletion strains, locus YPR141C, strain kar3, hits give low values 0.97 | S. cerevisiae deletion strains, locus YPR163C, strain tif3, hits give low values 0.989 | S. cerevisiae deletion strains, locus YPR167C, strain met16, hits give low values 0.973 | S. cerevisiae deletion strains, strain wtn01, hits give low values 1.01 | S. cerevisiae strains, strain wild type, hits give low values 1
